# This is part of a sample that, as a whole, favours compounds with a hit. Of some 79,000 tested, about 15% had one in any assay. Unmarked numbers belong to inactive results. Active and inactive are the calls of the source. No stated cut-off is given here; in the data, active means growth inhibition above about 70%; inactive means the rest.
# Test: NCI Yeast Anticancer Drug Screen. Data for the cln2 rad14 strain (AID 165);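 further: 0% = growth equal to vehicle treated cultures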
# Details: S. cerevisiae cln2 rad14 strain, at 50.0 µM, hits give high values
# Description: Growth inhibition of yeast strains with defined genetic alterations is measured as a screen for potential anti-cancer activity. Selected strains with alterations in DNA damage repair or cell cycle control were exposed to compounds and growth inhibition was measured relative to vehicle treated controls. The strain used in this assay is cln2 rad14
row,Structure (SMILES),growth inhibition
1,COc1ccc(-c2c(C(=O)O)cc(O)c3c(OC)c(OC)c(OC)cc23)cc1OC,-9.2%
2,C/C(=N\N=C(N)N)C(CN(CC(C)C)CC(C)C)C(=O)Nc1ccc(C)cc1C (stereo not given),38.3%
3,CNC(=S)n1ncnc1N,-17.8%
4,CC1CC(C)OC(c2ccco2)O1 (stereo not given),-37.6%
5,CC[N+]1(C)CCC(CN2c3ccccc3Sc3ccccc32)C1 (stereo not given),-2.65%
6,Fc1c(F)c(F)c(CCc2c(F)c(F)c(F)c(F)c2F)c(F)c1F,-39.1%
7,O=C(O)c1ccc(Nc2nc3ccccc3nc2C(=O)O)cc1,7.05%
8,O=C(Nc1cc2[nH]c(=O)c3ccccc3c2cc1[N+](=O)[O-])C(F)(F)F,0.9%
9,CCOc1ccccc1NC(=O)CC(=O)N1N=C(C)C(N=Nc2ccccc2C(=O)O)C1=O (stereo not given),-2.3%
10,CCCCCCCCCCCCCCCCSS(=O)(=O)O,-1.15%
11,C1CCC(C2CCC(C3CCCCC3)CC2)CC1 (stereo not given),-45.6%
12,CCC(c1ccc(OCC(=O)N2CC2)cc1)C(CC)c1ccc(OCC(=O)N2CC2)cc1 (stereo not given),17.8%
13,O=[N+]([O-])c1ccc(/C=N\N=P(c2ccccc2)(c2ccccc2)c2ccccc2)cc1,1.9%
14,CC(C)NC(=O)OCc1c(COC(=O)NC(C)C)n(C)c2c1ccc1ccccc12,84.5% (active)
15,Cc1ccc(C(=O)OC(C)C)cc1N=NN(C)C,27.1%
16,N#Cc1c(-c2ccco2)c2c(n(C3OC(CO)C(O)C(O)C3O)c1=S)CCCC2 (stereo not given),-7.75%
17,CC(=O)C(/C=N\N=C(/C)c1cn[nH]c1C)=C(/C)O,-58.1%
18,FC(F)(F)c1ccc(C2SCc3nc4ccccc4n32)cc1 (stereo not given),-0.5%
19,CN(C)c1ccc(-c2nc(N)nc3c2CCCC3)cc1,22.4%
20,C1=C(c2ccccc2)C(c2ccccc2)=C(c2ccccc2)C(c2ccccc2)C(c2ccccc2)=N1 (stereo not given),21.4%

row,Structure (SMILES),growth inhibition
1,COc1cc(/C=C/c2ccccn2)oc(=O)c1,-14.3%
2,O=C(O)CCCC#CCCCC(=O)O,17.3%
3,CCOC(=O)NNC(N)=O,-22.1%
4,OCC1C2C=CC(O2)[C@H]1CO (stereo not given in full),-27.9%
5,CC(=O)C(c1ccccc1)N(CCO)Cc1ccccc1 (stereo not given),28.6%
6,CCNCCCCNCC,8.1%
7,CCCc1[nH]n(-c2ccccc2)c(=O)c1N=Nc1ccc(Cl)cc1,-5.1%
8,CCOC(=O)c1[nH]n(-c2ccccc2)c(=O)c1/C=N/C(=S)NCCc1ccc(OC)c(OC)c1,-10.8%
9,CC1=CC2=C(OCO1)C(=O)c1ccccc1C2=O,-17.1%
10,O=S1(=O)C=CC(N/N=C\c2ccc3ccccc3n2)=C1,-36.8%
11,O=C([O-])c1ccc2c(c1)-c1nc-2nc2[n-]c(nc3nc(nc4[n-]c(n1)c1ccc(C(=O)[O-])cc41)-c1cc(C(=O)[O-])ccc1-3)c1ccc(C(=O)[O-])cc21.[Fe+2],3.65%
12,C/C(N=NC(=S)N1CCCC1)=C1\C=CC=CN1O,-5.6%
13,Clc1cc2nc(C3CCCO3)[nH]c2cc1Cl (stereo not given),5%
14,N#CSc1nc[nH]c1C(N)=O,-16.6%
15,CCOC(=O)C1CC(=O)C2/C(=C(\O)c3ccccc3)C=C([N+](=O)[O-])C1C2[N+](=O)[O-] (stereo not given),-1.25%
16,O=C1C2ON3c4ccccc4C(=O)C3(c3ccccc3)C2C(=O)N1c1ccccc1 (stereo not given),-14.3%
17,COc1ccc(Cl)cc1[N+](=O)[O-],9.5%
18,O=C(O)c1ccc(NC(NC(=O)C(C(F)(F)F)C(F)(F)F)(C(F)(F)F)C(F)(F)F)cc1,1.2%
19,COc1ccc2nc3cc(Cl)ccc3c(C=O)c2c1,-35.8%
20,CN(C)c1ccc2c(SCC(=O)OCC(=O)C3(O)CCC4C5CCC6=CC(=O)C=CC6(C)C5C(O)CC43C)c3ccc(N(C)C)cc3nc2c1 (stereo not given),60%
